Some test systems named below: NCI-H23 lung; NCI-H226 lung; NCI-H322M lung; HOP-62 NSCLC; NCI-H460 lung; HOP-92 NSCLC; NCI-H522 lung; A549/ATCC NSCLC; 786-0 renal; COLO 205 colon; DU-145 prostate; K-562 leukemia; MALME-3M melanoma; MDA-MB-231 breast; RXF 393 renal; SF-268 CNS; SF-295 CNS; SF-539 CNS; UACC-257 melanoma; M14 melanoma.
Common to all, as to test: NCI-60 one-dose screen, 48 h (100 = growth as untreated, 0 = no growth, -100 = all killed)
Common to all, as to conditions: 10 µM unless noted

This is part of a sample that, as a whole, favours compounds with a hit. Of some 83,000 tested, about 20% had one in any assay.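 How to read the values: 0–100, growth inhibition (40 = 60% inhibited); 0, no net growth; -100 to 0, cell death (-40 = 40% of starting cells died; -100 = all dead).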 A number with no mark means an inactive call. Active and inactive are the calls of the source. How the source made its calls: active means growth percent below 10; inactive means the rest.

For `C=C(C)[C@@H]1CC[C@]2(c3ncc(C)o3)CC[C@]3(C)[C@H](CC[C@@H]4[C@@](C)(CCC#N)[C@H](C(=C)C)CC[C@]43C)[C@@H]12`, the growth was -68.1% [100 µM] (active) with NCI-H23 lung; -55.2% [100 µM] (active) with NCI-H226 lung; -83.5% [100 µM] (active) with NCI-H322M lung; -86.1% [100 µM] (active) in the test with HOP-62 NSCLC; -71.4% [100 µM] (active) with NCI-H460 lung; -85.7% [100 µM] (active) in the test with HOP-92 NSCLC. Also, the growth is -85.4% [100 µM] (active) in the test on NCI-H522 lung; -84.8% [100 µM] (active) in the test on A549/ATCC NSCLC; -85.6% [100 µM] (active) with 786-0 renal; -82% [100 µM] (active) in the test on COLO 205 colon; -76.4% [100 µM] (active) in the test with DU-145 prostate; 4.09% [100 µM] (active) with K-562 leukemia. Also, the growth is -87.5% [100 µM] (active) with MALME-3M melanoma; -96.1% [100 µM] (active) with MDA-MB-231 breast; -83.6% [100 µM] (active) in the test on RXF 393 renal; -66.2% [100 µM] (active) with SF-268 CNS; -81.7% [100 µM] (active) in the test on SF-295 CNS; -94.3% [100 µM] (active) in the test with SF-539 CNS. Besides, the values for the growth with UACC-257 melanoma and in the test with M14 melanoma were -80.5% [100 µM] (active) and -68.4% [100 µM] (active), respectively.
Take `Clc1ccc(N2CCN(CCCN3CCN(c4cccc(Cl)c4)CC3)CC2)cc1`: the growth in the test with NCI-H23 lung is 50.8%; in the test with NCI-H226 lung, 90.5%; with NCI-H322M lung, 78.3%; in the test on HOP-62 NSCLC, 67.7%; in the test with NCI-H460 lung it was 49.5%; in the test with HOP-92 NSCLC it was 42.7%. Besides, the growth in the test with NCI-H522 lung is 59.5%; with A549/ATCC NSCLC, 58.3%; with 786-0 renal it was 62.4%; in the test on COLO 205 colon, 42.3%; in the test on DU-145 prostate, 79.7%; in the test with K-562 leukemia, 38.8%. Besides, the growth in the test with MALME-3M melanoma is 52.8%; with MDA-MB-231 breast, 50.6%; in the test with RXF 393 renal, 41%; in the test with SF-268 CNS, 79.2%; with SF-295 CNS, 51.7%; with SF-539 CNS, 56.4%. The growth is 37.4% in the test with UACC-257 melanoma and 44.1% in the test on M14 melanoma.
As for `Cc1cc(SC#N)ncn1`, the growth was 103% in the test on NCI-H23 lung; 99% in the test on NCI-H226 lung; 103% in the test with NCI-H322M lung; 98.2% in the test on HOP-62 NSCLC; 99.5% with NCI-H460 lung; 106% in the test with HOP-92 NSCLC. The growth with NCI-H522 lung is 92.3%; with A549/ATCC NSCLC, 93.5%; with 786-0 renal, 109%; with COLO 205 colon, 115%; in the test on DU-145 prostate, 112%; in the test on K-562 leukemia, 95.1%. Besides, the growth in the test with MALME-3M melanoma is 100%; in the test on MDA-MB-231 breast, 93.3%; in the test with RXF 393 renal, 105%; in the test with SF-268 CNS, 111%; in the test with SF-295 CNS it was 128%; in the test with SF-539 CNS, 103%. The growth in the test with UACC-257 melanoma was 103%; in the test with M14 melanoma, 108%.
In the case of `Cc1ccc(S(=O)(=O)N/N=C2\CC3CCC2(C)C3(C)C)cc1` (stereo not given), the growth with NCI-H23 lung is 237%; in the test with NCI-H226 lung, 96.9%; in the test on NCI-H322M lung, 116%; in the test on HOP-62 NSCLC it was 103%; in the test on NCI-H460 lung, 108%; in the test with HOP-92 NSCLC, 95.6%. Moreover, the growth in the test with NCI-H522 lung is 63.1%; with A549/ATCC NSCLC, 81.8%; with 786-0 renal, 103%; in the test with COLO 205 colon, 113%; in the test with DU-145 prostate, 105%; in the test with K-562 leukemia, 120%. Further, the growth in the test on MALME-3M melanoma was 103%; in the test with MDA-MB-231 breast, 89%; in the test on RXF 393 renal, 89.4%; in the test with SF-268 CNS it was 116%; in the test on SF-295 CNS it was 94%; in the test on SF-539 CNS it was 102%. For the same molecule, the growth in the test with UACC-257 melanoma was 87.8%; in the test on M14 melanoma, 77.9%.
For `NC(=O)c1c(NC(=O)COC(=O)Cc2ccccc2F)sc2c1CCC2`, the growth in the test on NCI-H23 lung was 99.2%; in the test with NCI-H226 lung it was 94.4%; in the test with NCI-H322M lung, 126%; in the test with HOP-62 NSCLC, 115%; with NCI-H460 lung, 100%; with HOP-92 NSCLC it was 89.3%. In addition, the growth with NCI-H522 lung is 85.5%; in the test with A549/ATCC NSCLC it was 103%; in the test on 786-0 renal, 97.6%; in the test on COLO 205 colon, 101%; in the test on DU-145 prostate it was 104%; with K-562 leukemia, 139%. In addition, the growth in the test on MALME-3M melanoma was 109%; in the test on MDA-MB-231 breast, 101%; in the test with RXF 393 renal, 109%; in the test on SF-268 CNS, 99.6%; with SF-295 CNS it was 129%; in the test with SF-539 CNS, 94.9%. The growth in the test on UACC-257 melanoma was 4.15% (active); with M14 melanoma, 105%.
For the molecule `CCCCCn1c(C)cc(/C=C\c2ccc3cc(C)ccc3[n+]2C)c1C`, the growth in the test on NCI-H23 lung is 3.14% (active); in the test on NCI-H226 lung it was -58.4% (active); in the test with NCI-H322M lung it was 30.3%; with HOP-62 NSCLC, -58.9% (active); with NCI-H460 lung, -75.1% (active); in the test on HOP-92 NSCLC it was -64% (active). Further, the growth is -36.7% (active) in the test on NCI-H522 lung; -84.5% (active) in the test on A549/ATCC NSCLC; -76.7% (active) in the test with 786-0 renal; -92.5% (active) in the test with COLO 205 colon; -52.3% (active) in the test on DU-145 prostate; 9.64% (active) in the test with K-562 leukemia. For the same molecule, the growth is -67.5% (active) with MALME-3M melanoma; -46.8% (active) with MDA-MB-231 breast; -60.8% (active) in the test with RXF 393 renal; -61% (active) with SF-268 CNS; -90.9% (active) in the test with SF-295 CNS; -85.8% (active) in the test on SF-539 CNS. The growth in the test on UACC-257 melanoma was -99.1% (active); with M14 melanoma it was -71.2% (active).
For the molecule `Nc1ccc(NC(=O)c2ccccc2)c2c1C(=O)c1ccccc1C2=O`, the growth in the test on NCI-H23 lung was 96.1%; in the test on NCI-H226 lung, 89.5%; with NCI-H322M lung, 99.1%; with HOP-62 NSCLC, 107%; in the test with NCI-H460 lung it was 104%; in the test on HOP-92 NSCLC, 80.2%. The growth with NCI-H522 lung is 111%; in the test with A549/ATCC NSCLC, 97%; in the test with 786-0 renal, 103%; in the test with COLO 205 colon, 109%; with DU-145 prostate, 98.5%; with K-562 leukemia it was 105%. The growth was 89.5% in the test with MALME-3M melanoma; 94.7% in the test with MDA-MB-231 breast; 106% in the test with RXF 393 renal; 99.3% in the test with SF-268 CNS; 105% in the test with SF-295 CNS; 103% in the test on SF-539 CNS. The growth in the test with UACC-257 melanoma was 88.8%; in the test with M14 melanoma, 100%.

These data come from PubChem BioAssay (NCI).
